KDM5B inh – KDM5B demethylase inhibition; 220,000 compounds, 2.6% hits; AID 1347165; Q9UGL1; Potency, µM (titrated, usually from 57.7 µM), most hits filed as inhibitors; KDM5B demethylase, FDH-coupled NADH fluorescence (FDH is formaldehyde dehydrogenase); active = well fitted inhibition curve with a large enough effect; also: nearly all actives have a fitted effect of over 70% in size
Target sequence (Q9UGL1 whole entry, looked up): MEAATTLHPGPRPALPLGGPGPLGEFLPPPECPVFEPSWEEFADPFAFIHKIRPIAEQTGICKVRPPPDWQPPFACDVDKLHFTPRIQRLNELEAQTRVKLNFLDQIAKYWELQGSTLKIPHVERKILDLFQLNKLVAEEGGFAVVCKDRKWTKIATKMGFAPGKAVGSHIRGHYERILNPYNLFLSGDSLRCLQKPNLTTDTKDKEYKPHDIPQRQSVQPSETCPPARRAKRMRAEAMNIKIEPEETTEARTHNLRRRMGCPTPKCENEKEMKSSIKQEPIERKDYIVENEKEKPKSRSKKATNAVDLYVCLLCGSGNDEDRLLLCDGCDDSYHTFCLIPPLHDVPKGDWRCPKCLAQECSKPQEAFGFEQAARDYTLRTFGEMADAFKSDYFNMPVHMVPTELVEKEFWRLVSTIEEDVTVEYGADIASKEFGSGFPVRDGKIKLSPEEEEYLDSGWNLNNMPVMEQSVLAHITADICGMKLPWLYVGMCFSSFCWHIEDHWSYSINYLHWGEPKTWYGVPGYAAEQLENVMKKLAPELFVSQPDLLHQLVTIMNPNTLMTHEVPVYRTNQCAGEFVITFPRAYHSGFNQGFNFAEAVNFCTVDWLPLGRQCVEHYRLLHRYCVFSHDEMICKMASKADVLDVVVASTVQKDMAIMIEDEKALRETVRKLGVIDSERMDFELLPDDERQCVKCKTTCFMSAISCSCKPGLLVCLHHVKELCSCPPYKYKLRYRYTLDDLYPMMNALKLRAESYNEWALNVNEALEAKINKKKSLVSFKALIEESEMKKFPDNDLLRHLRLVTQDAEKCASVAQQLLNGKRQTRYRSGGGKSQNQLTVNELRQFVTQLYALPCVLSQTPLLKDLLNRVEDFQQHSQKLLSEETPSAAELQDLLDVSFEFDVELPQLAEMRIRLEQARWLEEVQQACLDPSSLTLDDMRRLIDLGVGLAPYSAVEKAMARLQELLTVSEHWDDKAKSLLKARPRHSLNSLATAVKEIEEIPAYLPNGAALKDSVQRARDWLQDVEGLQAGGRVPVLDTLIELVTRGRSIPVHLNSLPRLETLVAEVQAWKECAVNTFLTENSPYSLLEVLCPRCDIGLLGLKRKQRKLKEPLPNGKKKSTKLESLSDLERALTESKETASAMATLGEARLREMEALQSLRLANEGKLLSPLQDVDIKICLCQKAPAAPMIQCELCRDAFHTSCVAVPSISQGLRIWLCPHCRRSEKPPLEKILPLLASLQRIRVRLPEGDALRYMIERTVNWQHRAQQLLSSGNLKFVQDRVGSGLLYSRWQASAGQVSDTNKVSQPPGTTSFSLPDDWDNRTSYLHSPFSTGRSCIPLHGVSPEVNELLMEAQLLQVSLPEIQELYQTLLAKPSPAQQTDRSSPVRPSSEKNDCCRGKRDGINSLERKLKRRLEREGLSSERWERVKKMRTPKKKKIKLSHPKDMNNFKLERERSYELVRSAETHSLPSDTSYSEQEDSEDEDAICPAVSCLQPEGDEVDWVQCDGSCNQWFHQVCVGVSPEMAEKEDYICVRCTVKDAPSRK
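Compound dilutions met 200 nM (final) KDM5BΔAP for 10 min at room temperature before substrate addition. The substrate mix held 12.5 µM H3K4me3 with cofactors 25 µM α-ketoglutarate and 50 µM Fe²⁺. NADH signal gain over 30 min defined activity.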
Hits are given with their value; n = inactive. This is one part of a sample in which hits are shown more often than they occur.

SMILES	KDM5B inh
COC[C@H]1CCCN1Cc1cn(-c2ccccc2C)nc1-c1ccc(OC)c(F)c1	n
N#Cc1ccccc1COC(=O)c1c(F)cccc1Cl	n
Cc1ncc(CO)c(CN2CCC3(Cc4ccccc4CNC3=O)C2)c1O (stereo not drawn)	79.4µM
CCCc1ccc(S(=O)(=O)NCCc2cccc3cccnc23)cc1	n
COc1ccc(-c2cc3c(=O)n(CCNC(=O)c4ccoc4)ccn3n2)cc1	20µM
COc1ccc(N(CC(=O)Nc2ccccc2C(=O)N2CCCCCC2)S(C)(=O)=O)c(OC)c1	n
CCCn1c(-n2nc(C)cc2C)nc2c1c(=O)n(Cc1ccc(F)cc1)c(=O)n2C	n
O=C(CSCc1ccc([N+](=O)[O-])cc1)N/N=C/c1ccco1	n
CCOc1cc(-c2nccn2CCNc2cccnc2)ccc1O	n
CCOc1ccc(-c2nc(C3CC(=O)N(c4ccc(F)c(Cl)c4)C3)no2)cc1OCC (stereo not drawn)	32µM
O=C(CN1C(=O)NC2(CCOCC2)C1=O)Nc1cccc(F)c1	n
Cc1nn(CC(=O)c2cc(C)n(CCC(C)C)c2C)c(=O)c(C#N)c1C	n
Nc1cccn2nc(-c3ccccc3)nc12	28µM
N#Cc1ccc(NC(=O)Cn2c(=O)c3c(ncn3C3CCCC3)n(Cc3ccccc3)c2=O)cc1	n
O=C1N(Cc2ccc(F)cc2)CCCC12CCN(CC1CCCC1)C2 (stereo not drawn)	n
COc1ccc(C(=O)N2CCc3ccc(C(=O)Nc4ccc5c(c4)OCCO5)cc32)cc1	n
COCCn1cnc2ccc(-c3cccc(C)c3)nc2c1=O	39.8µM
O=C(c1cccc(C(F)(F)F)c1)N1CCCCCCC1	n
O=C1NC2(CCCC2)C(=O)N1Cc1coc(-c2cccs2)n1	n
CCOc1ccc(C(=O)CC2(O)C(=O)Nc3ccccc32)cc1 (stereo not drawn)	n
N#Cc1ccc(CN2CCC3(CC(=O)Nc4ccccc4N3)C2)cc1 (stereo not drawn)	n
CS(=O)(=O)N1CCC(OC2CCN(C(=O)Nc3ccc(F)cc3F)CC2)CC1	n
Cc1ccc(NC(=O)N2CCC(n3c(C)cnc3C3CCOCC3)CC2)cc1C	n
O=C(NCCc1ccncc1)c1ccc(Cl)cc1Cl	n
Cc1ccc(CN2C[C@@H](CO)[C@H](NC(=O)c3cccnc3)C2)cc1	n
SMILES	KDM5B inh
COc1ccc(C2CCCN2C(=O)Cn2cccnc2=O)cc1 (stereo not drawn)	n
COc1ccc(C(C)=O)cc1CO/N=C/c1ccc(OC(F)F)cc1	n
COC[C@@H]1CN(c2ncccn2)C[C@H]1C(=O)N1CCOCC1	25.1µM
CC(=O)Nc1ccc(NCC(=O)NCc2ccc(Cl)cc2)c(C(F)(F)F)c1	n
CS(=O)(=O)Nc1ccc([C@H]2OCC(=O)N[C@@H]2CO)cc1	n
COc1ccc(-c2nnc3ccc(NCCc4ccccc4)nn23)nc1	n
COC(=O)[C@H](NC(=O)[C@@H]1C[C@H](NC(=O)Nc2ccc(OC)cc2)CN1C(=O)C=C(C)C)C(C)C	n
O=Cc1ccc(CN2CCSCC2)o1	n
N#Cc1cccc(CN[C@H]2[C@H](O)[C@H](O)C[C@@H]2c2ccc(C(F)(F)F)nc2)c1	n
Cc1ccc(-c2noc([C@@H]3Cc4nc[nH]c4CN3Cc3ccc(CO)o3)n2)cc1	n
CC1(C)CC(NC(=O)CCc2ncc(-c3ccccc3)o2)CC(C)(C)N1	n
CNC(=O)c1cc2cccnn2n1	32µM
CCc1ccc(S(=O)(=O)Nc2cc3c(C(=O)OC)c(COC)oc3c3ccccc23)cc1	n
Cc1ccc(C(=O)OCc2nnc(-c3ccc(Cl)cc3)o2)s1	n
COc1cccc(/C=C/C(=O)c2c(C)nn3c4ccccc4n(C)c23)c1OC(C)C	n
COc1ccc(C(=O)NC2CCCN(CCc3ccccc3)C2)c(OC)n1 (stereo not drawn)	n
COc1cc(-c2ccnc(-c3nnc(C)n3Cc3ccncc3)c2)ccn1	n
COC(=O)c1cc(C(=O)OC)cc(-c2ccc(C=O)o2)c1	n
O=C(NCc1nnc2ccc(-c3ccccc3)nn12)c1ccoc1	31.6µM
COc1ccccc1C(=O)NCCn1ccn2nc(-c3ccc(C)cc3C)cc2c1=O	n
Cc1c(-c2ccccc2)oc2c(C(=O)OCC(=O)Nc3ccc(F)cc3F)cccc2c1=O	n
O=C1CC2(CCN([S+](=O)([O-])c3cccc(C(F)(F)F)c3)CC2)Oc2ccccc2N1c1ccccc1	n
C=CCCC(CN1CCCOCC1)Oc1ccc2cccc(OC)c2n1 (stereo not drawn)	31.6µM
COc1cccc(-c2c(NC(=O)c3ccc(C)cc3)oc3ccccc3c2=O)c1	n
CCc1noc(-c2cn(C3CCN(C(=O)c4ccccc4)CC3)nn2)n1	n
SMILES	KDM5B inh
CCCn1cc(C(=O)CSc2nnc(C)s2)c2ccccc21	n
Cc1ccsc1C(=O)NCC1Cn2cccc2C(=O)N1CC(C)C (stereo not drawn)	n
CCOP(=O)(OCC)c1nc(-c2cccc([N+](=O)[O-])c2)oc1NCc1ccc(OC)cc1	n
COc1cccc(Nc2ncc3c(n2)C(C)(C(=O)NC2CCOCC2)CC3)c1 (stereo not drawn)	n
COc1ccc(-c2nnc3ccc(Nc4cccc(OC)c4)nn23)nc1	n
O=C(c1cc(-c2ccccc2)n[nH]1)N1CCC2(CC1)CC(OCC1CC1)CCO2 (stereo not drawn)	n
Cn1cc(C(NC(=O)c2ccc3c(c2)ncn3CCO)C2CC(O)C2)cn1 (stereo not drawn)	n
NC(=O)NCCC(=O)N1CCc2[nH]nc(-c3cccc4ccccc34)c2C1	n
O=C(NCc1cccc(Cl)c1)c1cc2n(n1)CC(c1ccc3c(c1)OCO3)OC2 (stereo not drawn)	20µM
O=C(Cc1c(F)cccc1Cl)NCC(=O)N1CCN(c2ccccn2)CC1	25µM
COCCCNC(=O)N1CCc2nn(C)c(=O)n2CC1	n
COc1cccc(Nc2cnc3ccc(N4CCOCC4)nn23)c1	n
Cc1ccc(C(=O)NCC(=O)N2CCCCCC2)cc1	n
Cc1occc1C(=O)Nc1nc(CC(=O)Nc2ccc3c(c2)Cc2ccccc2-3)cs1	n
CNC(=O)[C@@H]1CN(C(=O)c2cc3cc(OC)ccc3[nH]2)C[C@H]1COC	32µM
COc1ccc(CN2CCCn3nc(C)c(-c4ccccc4C(C)C)c32)cc1O	n
COc1cccc(-c2nc3cc4c(cc3cc2CN2CCOCC2)OCO4)c1OC	n
C[C@@H]1C(=O)O[C@H]2[C@H]1CC[C@@]1(C)Cc3sc(Nc4cccnc4)nc3[C@@H](C)[C@H]21	n
Cc1cccc2n[nH]nc12	n
Cc1nc(-c2ccccn2)sc1C(=O)NC1CCC(C(F)(F)F)CC1 (stereo not drawn)	n
COc1ccc(NC(=O)N2C[C@@H](F)C[C@H]2C(=O)N2CCc3ccccc3C2)c(C)c1	n
COc1ccccc1-c1nc2cnccn2c1NCCC(=O)N1CCc2ccccc21	28.2µM
CN1CCC([C@@H]2CN(C(=O)c3ccc4[nH]ccc4c3)C[C@H]2C(N)=O)CC1	n
O=C1COc2ccc(Nc3ccccc3)nc2CN1CCOc1ccccc1	40µM
CCc1ccc([S+](=O)([O-])c2nnn3c2nc(NCCCOC)c2ccccc23)cc1	89.1µM
Cc1nc2nc(N)nn2c(C)c1CC(=O)NCCC(C)C	n

From PubChem
